Results published in PubChem BioAssay AID2029 (NMMLSC, 2009).
About 210 (0.066%) of roughly 320,000 compounds were called active.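 How the source made its calls: active means GFP response relative to DMSO above a set limit, near the screen mean plus 3 SD (cut at about 150% in these data); inconclusive means Fewer than 70 cells measured for a yeast strain; inactive means the rest.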 The full list was thinned out, with actives kept by preference.

Assay: modulators of CIT2-GFP expression in yeast, primary screen, S. cerevisiae, GFP fusion, multiplex flow cytometry, MLPCN library (AID 2029);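 further: ratio of well median GFP fluorescence to mean of DMSO wells on the plate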
Settings: S. cerevisiae CIT2-GFP strain, 3 h, at 10 µM, active compounds read high, 100 means same as DMSO wells
With `Cc1ccc2c(=O)oc(N(C)C)nc2c1` the GFP response vs DMSO was 105% (inactive).
In the case of `CCc1n[nH]c(=S)n1/N=C/c1c[nH]c2ccc(Br)cc12`, the GFP response vs DMSO is reported as 106% (inactive).
For `COc1ccccc1CCCNC(=O)C1CCC(=O)N(CCN2CCOCC2)C1` (stereo not given), the GFP response vs DMSO was 94.1% (inactive).
For `CN(C)S(=O)(=O)c1cccc(NC(=O)COc2ccc3ccccc3c2)c1`, the GFP response vs DMSO was 90.9% (inactive).
In the case of `N#Cc1cccc(NC(=O)CN2CCCCCC2)c1`, the GFP response vs DMSO is reported as 100% (inactive).
For `O=C(O)C1CCN(C(=O)c2cc(F)cc3c2OCOC3)CC1`, the GFP response vs DMSO was 109% (inactive).
With `COC(=O)C1=C(C)N(Cc2ccccc2)C(=NCCCOC(C)C)N[C@H]1c1ccccc1` the GFP response vs DMSO was 69.2% (inactive).
In the case of `Cc1ccc(S(=O)(=O)NCCCn2ccnc2)cc1C(=O)NC(C)C`, the GFP response vs DMSO is reported as 99.8% (inactive).
In the case of `O=c1[nH]c(CN2CCN(S(=O)(=O)c3ccc4c(c3)OCCO4)CC2)nc2sc3c(c12)CCCC3`, the GFP response vs DMSO is reported as 101% (inactive).
In the case of `CCOCCc1nn2c(=O)cc(CSCC(=O)Nc3cccc(C)c3C)nc2s1`, the GFP response vs DMSO is reported as 96.3% (inactive).
With `CCn1c(/C=C/Nc2ccccc2)[n+](CC)c2ccc(C(=O)OCC(F)(F)F)cc21` the GFP response vs DMSO was 97.8% (inactive).
For `CCN1/C(=C\c2ccc3ccccc3[n+]2CC)Sc2cc(C)ccc21`, the GFP response vs DMSO was 1560% [may fluoresce green] (active).
For `CCN(CC)P(=O)(/C(Cl)=C\Nc1c(C)n(C)n(-c2ccccc2)c1=O)N(CC)CC`, the GFP response vs DMSO was 113% (inactive).
In the case of `COc1cc([N+](=O)[O-])cc([N+](=O)[O-])c1NC(=O)N1CCOCC1`, the GFP response vs DMSO is reported as 110% (inactive).
In the case of `O=C(N/N=C/c1c[nH]c2ccccc12)c1ccccc1O`, the GFP response vs DMSO is reported as 80.8% (inactive).
With `Oc1cccc2ccc(/C=C/c3ccc(Br)s3)nc12` the GFP response vs DMSO was 98.5% (inactive).
For `O=C(NCC1CCCO1)c1ccccc1-c1nc(-c2ccccc2Cl)no1` (stereo not given), the GFP response vs DMSO was 77% (inactive).
For `CC(C)(C)OC(=O)NCCCCCNC(=O)c1[nH]cnc1C(=O)Nc1nccs1`, the GFP response vs DMSO was 104% (inactive).
With `O=C(c1ccco1)N1CCN(C(=O)C2CC(c3ccc(Cl)c(Cl)c3)=NO2)CC1` (stereo not given) the GFP response vs DMSO was 89% (inactive).
In the case of `COc1ccccc1N(CC(=O)NC1CCCC1)C(=O)C1(C)CC(=O)N=C2C=CC(C)=CN21` (stereo not given), the GFP response vs DMSO is reported as 104% (inactive).
In the case of `COc1cc(/C=C/C(=O)O)cc(S(=O)(=O)Nc2ccccc2SC)c1OC`, the GFP response vs DMSO is reported as 110% (inactive).
With `Cc1cccc([C@@H]2[C@@H]3C(=O)N(C)C(=O)[C@@H]3[C@@H]3C(=O)Nc4ccccc4C(=O)N23)c1` the GFP response vs DMSO was 87.5% (inactive).
For `O=C1Nc2cc(Cl)c(Cl)cc2N(O)N1c1cc(Cl)cc(Cl)c1`, the GFP response vs DMSO was 97.6% (inactive).
In the case of `O=C(Oc1cccc(C(=S)N2CCOCC2)c1)c1cccc(Cl)c1`, the GFP response vs DMSO is reported as 94.4% (inactive).
With `CC(C)Oc1ccc(/C=N/NC(=O)c2nnn(-c3nonc3N)c2CN(C)C2CCCCC2)cc1` the GFP response vs DMSO was 99.5% (inactive).
With `Cc1c(C2=CCN(S(=O)(=O)c3ccc(Cl)cc3)CC2)c2ccccc2n1C` the GFP response vs DMSO was 98.5% (inactive).
In the case of `COc1ccccc1NC(=O)C[n+]1ccccc1`, the GFP response vs DMSO is reported as 120% (inactive).
With `N#Cc1nc(N)nc(N(c2ccccc2)c2ccccc2)n1` the GFP response vs DMSO was 113% (inactive).
With `COc1ccc(C2(C)ON(c3ccccc3C(F)(F)F)C2=O)cc1` (stereo not given) the GFP response vs DMSO was 97% (inactive).
With `O=C(NCC(=O)N1CCCCCCC1)c1ccccc1Cl` the GFP response vs DMSO was 106% (inactive).
For `CN(NS(=O)(=O)c1cccs1)c1ncc(C(F)(F)F)cc1Cl`, the GFP response vs DMSO was 171% [may fluoresce green] (active).
For `CCN1/C(=C/c2ccc3ccc(C)cc3[n+]2CC)Sc2ccccc21`, the GFP response vs DMSO was 337% [may fluoresce green] (active).
For `CCOc1ccc(NS(=O)(=O)c2ccc(C)c(C(N)=O)c2)cc1`, the GFP response vs DMSO was 94% (inactive).
In the case of `COc1cc(OC)cc(-c2c(C#Cc3ccsc3)c3cc(-c4ccc(SC)cc4)ccc3n2C)c1`, the GFP response vs DMSO is reported as 109% (inactive).
In the case of `Cc1cc(N=Nc2ccc3ccccc3c2)ccc1O`, the GFP response vs DMSO is reported as 97.3% (inactive).
For `O=C(CC1OC(=O)c2ccccc21)NC1CCCCC1` (stereo not given), the GFP response vs DMSO was 109% (inactive).
For `Cc1cc(C(=O)COc2ccccc2Cl)c(C)n1C1CC1`, the GFP response vs DMSO was 80.4% (inactive).
In the case of `COc1ccccc1C(=O)OCC(=O)Nc1cccc(S(=O)(=O)NC2=NCCCCC2)c1`, the GFP response vs DMSO is reported as 118% (inactive).
For `Cc1cccc(Nc2nc3c(S(=O)(=O)c4ccccc4)nnn3c3ccccc23)c1C`, the GFP response vs DMSO was 632% [may fluoresce green] (active).
For `NC(=O)NC(=O)C(OC(=O)CCNS(=O)(=O)c1ccccc1)c1ccccc1` (stereo not given), the GFP response vs DMSO was 115% (inactive).
